In paper PMC5540273 (PLoS ONE, 2017):

Columns and labels:
Details in all cases: concentration: 1 μM, replicates: in singlicate; n = 1
ALK = tested on: ALK
AMPK-alpha1 = tested on: T1, AMPK-alpha1
T1 construct: gene PRKAA1

AMPK-alpha2 = tested on: T2, AMPK-alpha2
T2 construct: gene PRKAA2

ANKK1 = tested on: ANKK1
ARK5 = tested on: T3, ARK5
T3 construct: gene NUAK1

ASK1 = tested on: T4, ASK1
T4 construct: gene MAP3K5

ASK2 = tested on: T5, ASK2
T5 construct: gene MAP3K6

AURKA = tested on: AURKA
AURKB = tested on: AURKB
AURKC = tested on: AURKC
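Note: KINOMEscan kinase panel screen.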

Row | Compound | %Inh (ALK) [%] | %Inh (AMPK-alpha1) [%] | %Inh (AMPK-alpha2) [%] | %Inh (ANKK1) [%] | %Inh (ARK5) [%] | %Inh (ASK1) [%] | %Inh (ASK2) [%] | %Inh (AURKA) [%] | %Inh (AURKB) [%] | %Inh (AURKC) [%]
1 | COc1cc(Nc2nccc(N3CCC(NC(=O)C(C)c4ccc(Cl)cc4)C3)n2)cc(OC)c1OC (stereo not shown) [GSK1379757] | 22 | 17 | 0 | 17 | 34 | 0 | 0 | 52 | 60 | 72
2 | COc1ccc(CNC(=O)NC2CCN(c3ccnc(Nc4ccc(F)cc4)n3)C2)cc1 (stereo not shown) [GSK1379706] | 0 | 0 | 0 | 8 | 16 | 11 | 0 | 35 | 20 | 19
3 | Cl.NS(=O)(=O)c1cccc(Nc2cc(-c3ccc(F)cc3)n[nH]2)c1 [GW824645] | 0 | 0 | 18 | 0 | 0 | 0 | 0 | 4 | 29 | 0
4 | CCS(=O)(=O)c1ccc(OC)c(Nc2ncc(-c3ccc(F)cc3)o2)c1.Cl [GW591947] | 22 | 8 | 17 | 7 | 3 | 0 | 0 | 3 | 0 | 26
